Compounds with a hit are over-represented: about 1.1% of the library has one in this group of screens.
IDE cell activ: IDE (human) activation, cell-based. HEK cells, FAbeta-B cleavage, fluorescence polarization; 0% vehicle, 100% cell-free pure enzyme wells. P14735. activation, % at 5.96 µM. AID 493087. actives 0.073% (n = 340,000);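 active = activation above the mean of all tested compounds plus 3 SD, set per screening campaign, cut at about 17% in these data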
IDE cell inh: inhibits human insulin-degrading enzyme in HEK cells; P14735; FAbetaB cleavage, fluorescence polarization; inhibition, % at 5.59 µM; actives 0.41% (n = 320,000);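 active = percent inhibition above the average of all tested compounds plus 3 SD, set per screening campaign, cut at about 16% in these data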;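 also: IDE supplied by intact live HEK cells; FP after avidin binding of uncleaved biotin substrate so inhibition keeps polarization high; 0% = DMSO wells and 100% = 60 µM reference IDE inhibitor Ii1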
LANA-H2B inh: blocks KSHV LANA binding to histone H2A/H2B | AID 2629 | cell-free LANA-H2A/H2B peptide, fluorescence polarization | inhibition, % (no concentration beside the values) | actives 0.6% (n = 320,000); in the data active = inhibition mostly above about 10%, no sharp cut-off; inactive = mostly below about 6.7%
HDAC3 inh: inhibitors of human histone deacetylase 3 | AID 2718 | actives 0.15% (n = 320,000) | recombinant HDAC3, fluorogenic peptide/trypsin coupled, fluorescence | inhibition, % at 8.3 µM; in the data active = inhibition above about 26%, passing the limit was not always enough; inconclusive = no clear call, values can overlap the other calls
An asterisk follows results filed as active; ! = not confirmed by another sample.

How did COc1cc(C)nc(-c2csc(C)n2)n1 do in these assays?
IDE cell activ: 1.4; IDE cell inh: 4.1; LANA-H2B inh: 20.3*; HDAC3 inh: -5.5

Results for CC(C)N(CCn1c(SCC(=O)Nc2cccnc2Cl)nc2ccccc2c1=O)C(C)C ?
IDE cell activ: 0.8; IDE cell inh: 2.2; LANA-H2B inh: 9.9*; HDAC3 inh: -1.0

Results for C/C(=N\N=C1\NC(=O)C(CC(=O)Nc2ccccc2F)S1)C1CCCCC1 (stereo not drawn) ?
IDE cell activ: 2.1; IDE cell inh: -0.5; LANA-H2B inh: -0.6; HDAC3 inh: -4.1

What do the screens show for `CCOC(=O)c1c(NC(=O)CSc2nnc(-c3cccc(C)c3)n2CC)sc(C(C)=O)c1C`?
IDE cell activ: -5.5; IDE cell inh: 2.9; LANA-H2B inh: -2.3; HDAC3 inh: 2.8

Results for O=[N+]([O-])c1cccc(Cl)c1NCCNc1ncc(C(F)(F)F)cc1Cl ?
IDE cell activ: 73.3*; IDE cell inh: 6.5; LANA-H2B inh: 3.7; HDAC3 inh: 6.6

What do the screens show for `CCCC1C2CN(C(C)C)CC=C2C(C#N)=C(N)C1(C#N)C#N` (stereo not drawn)?
IDE cell activ: 3.5; IDE cell inh: -8.3; LANA-H2B inh: 30.4*; HDAC3 inh: -28.7

How did CCCOc1ccc(CNC(=O)C2CCN(C(=O)N3CCOc4ccccc43)CC2)cc1 do in these assays?
IDE cell activ: 2.4; IDE cell inh: 2.6; LANA-H2B inh: -1.5; HDAC3 inh: 4.1

Results for Cc1cc(C)c(S(=O)(=O)Nc2ccc(C(N)=O)cc2)c(C)c1 ?
IDE cell activ: 2.2; IDE cell inh: 3.6; LANA-H2B inh: -1.3; HDAC3 inh: inconclusive

What do the screens show for `CC(CCc1ccccc1)NC(=O)CNC(=O)c1ccccc1Br` (stereo not drawn)?
IDE cell activ: 2.4; IDE cell inh: -1.4; LANA-H2B inh: 2.9; HDAC3 inh: -5.8

Results for Cc1cc(/C=C2/NC(=O)N(Cc3ccccc3F)C2=O)c(C)n1-c1ccccn1 ?
IDE cell activ: -1.0; IDE cell inh: -2.0; LANA-H2B inh: 0.3; HDAC3 inh: 44.1*

How did Clc1cccc(CN2CCSCC2)c1 do in these assays?
IDE cell activ: -1.9; IDE cell inh: -7.8; LANA-H2B inh: 1.5; HDAC3 inh: -3.1

How did Cc1ccc(OCC(=O)N(C)Cc2ccccc2)c([N+](=O)[O-])n1 do in these assays?
IDE cell activ: 1.1; IDE cell inh: 7.2; LANA-H2B inh: 16.6*; HDAC3 inh: -1.5

What do the screens show for `Cc1ccc(-c2nnc(N3CC(C)OC(C)C3)c3ccccc23)cc1` (stereo not drawn)?
IDE cell activ: 7.0; IDE cell inh: -2.4; LANA-H2B inh: 0.6; HDAC3 inh: 2.3

What do the screens show for `CC(=O)c1ccc(NC(=O)COC(=O)/C=C/c2cccs2)cc1`?
IDE cell activ: -1.1; IDE cell inh: -0.6; LANA-H2B inh: -5.8; HDAC3 inh: 1.2

What do the screens show for `CC1(C2CC2)NC(=O)N(CC(=O)Nc2ccc(C(F)(F)F)cc2)C1=O` (stereo not drawn)?
IDE cell activ: 4.6; IDE cell inh: -1.2; LANA-H2B inh: 12.1*; HDAC3 inh: 8.3

How did CC(=O)NC(CC(=O)Nc1ccc(S(=O)(=O)NC2=NCCCCC2)cc1)c1ccccc1 (stereo not drawn) do in these assays?
IDE cell activ: 1.5; IDE cell inh: 0.7; LANA-H2B inh: 1.2; HDAC3 inh: -0.3

What do the screens show for `CCc1ccc(OCC(=O)c2c(O)c3ccccc3oc2=O)cc1`?
IDE cell activ: 9.7; IDE cell inh: 6.5; LANA-H2B inh: 2.0; HDAC3 inh: -0.4

What do the screens show for `Cc1ccc(S(=O)(=O)OCCC2=CC(=O)CCN2Cc2ccccc2)cc1`?
IDE cell activ: 20.6*; IDE cell inh: 1.7; LANA-H2B inh: 2.7; HDAC3 inh: -2.8

How did O=C(O)Cc1ccc(O)c(F)c1 do in these assays?
IDE cell activ: -2.6; IDE cell inh: 3.0; LANA-H2B inh: 47.0*!; HDAC3 inh: -3.8

Results for Cc1ccc(Sc2ncccc2O)cc1 ?
IDE cell activ: 1.0; IDE cell inh: 1.2; LANA-H2B inh: -5.5; HDAC3 inh: 5.0

Results for O=C(Nc1ccccc1C(=O)N1CCCC1)c1ccc(Cl)cc1Cl ?
IDE cell activ: 2.8; IDE cell inh: 1.2; LANA-H2B inh: 18.3*; HDAC3 inh: -1.8

Results for O=C(/C=C/Nc1ccccc1)c1ccc(Cl)cc1Cl ?
IDE cell activ: 2.4; IDE cell inh: 5.5; LANA-H2B inh: 5.1*; HDAC3 inh: -5.4

What do the screens show for `CC[C@@]1(O)C(=O)OCc2c1cc1n(c2=O)Cc2cc3c(CN(C)C)c(O)ccc3nc2-1`?
IDE cell activ: 24.1*; IDE cell inh: -2.8; LANA-H2B inh: 68.2*; HDAC3 inh: -4.1

How did O=S(=O)(c1ccc(Cl)cc1)c1cnc2ccccc2n1 do in these assays?
IDE cell activ: -0.5; IDE cell inh: -0.1; LANA-H2B inh: -4.0; HDAC3 inh: 3.1

Results for O=C(CCc1nnc(CCc2ccccc2)o1)NC(c1cccnc1)C(F)(F)F (stereo not drawn) ?
IDE cell activ: -4.5; IDE cell inh: -2.8; LANA-H2B inh: 5.8; HDAC3 inh: -3.0

How did Cc1ccc2c(c1)c(/C=C/c1cc[n+](C)cc1)c(C)n2C do in these assays?
IDE cell activ: -60.1; LANA-H2B inh: 0.2; HDAC3 inh: 14.3

Results for O=C(O)C1CSC(c2ccc3c(c2)OCO3)N1 (stereo not drawn) ?
IDE cell activ: 5.7; IDE cell inh: 2.2; LANA-H2B inh: 22.3*; HDAC3 inh: 3.2

What do the screens show for `CN1/C(=C/C=C(C#N)C#N)C(C)(C)c2ccccc21`?
IDE cell activ: -2.6; IDE cell inh: -4.5; LANA-H2B inh: 7.5; HDAC3 inh: 2.0

How did N=C(N)c1ccc(/C=C/c2ccc(C(=N)N)cc2O)cc1 do in these assays?
IDE cell activ: -0.5; IDE cell inh: 6.5; LANA-H2B inh: 0.9; HDAC3 inh: 50.3*

What do the screens show for `O=C(Nc1ccccc1Oc1ccsc1C(=O)O)c1ccccc1F`?
IDE cell activ: 4.9; IDE cell inh: -0.2; LANA-H2B inh: 97.9*; HDAC3 inh: 0.6

Results for Oc1cccc2ccc(/C=C/c3cccs3)nc12 ?
IDE cell activ: -8.5; IDE cell inh: 8.8; LANA-H2B inh: 13.3*; HDAC3 inh: -3.4

Results for COc1ccccc1-c1cc(C(=O)NCCCN2CCOCC2)no1 ?
IDE cell activ: 3.6; IDE cell inh: 1.7; LANA-H2B inh: 5.5; HDAC3 inh: 8.0

How did COc1ccc2c(c1)[nH]c1c(N3CCSCC3)ncnc12 do in these assays?
IDE cell activ: -7.5; IDE cell inh: 14.2; LANA-H2B inh: -2.3; HDAC3 inh: -6.2

What do the screens show for `Cc1cc(NC(=O)C2CC(=O)N(c3cccc(Cl)c3)C2)no1` (stereo not drawn)?
IDE cell activ: 6.2; IDE cell inh: 3.6; LANA-H2B inh: 11.1*; HDAC3 inh: -1.3

How did O=C(c1ccccc1)n1nc(-c2ccccc2)nc1NCc1ccco1 do in these assays?
IDE cell activ: 3.5; IDE cell inh: -0.5; LANA-H2B inh: -3.5; HDAC3 inh: 38.0*

How did COc1cc(/C=N\NC(=O)OC(C)(C)C)ccc1OC(=O)c1ccco1 do in these assays?
IDE cell inh: 3.2; LANA-H2B inh: 4.3; HDAC3 inh: 2.0

What do the screens show for `COc1ccccc1C(=O)NCC(=O)OC(C)C(=O)N(C)C1CCCCC1` (stereo not drawn)?
IDE cell activ: 4.0; IDE cell inh: -1.3; LANA-H2B inh: 18.9*; HDAC3 inh: 0.3
